In PMC7862700, “An all-to-all approach to the identification of sequence-specific readers for epigenetic DNA modifications on cytosine”:

Key:
Experiment in all cases: DAPPL (digital affinity profiling via proximity ligation, sequencing); 10 mM Tris-HCl pH 7.5, 50 mM NaCl, 1 mM DTT, 4% glycerol, room temperature, 30 min; GST-TFs on glutathione beads, 16-mer random dsDNA library, 0.1% formaldehyde crosslink after washing; high values mean tight binding
FEV = target: T1, FEV (Homo sapiens, UniProt Q99581 1-238); details: protein: recombinant; tags: N-terminal GST; dsDNA, one strand shown
T1 sequence: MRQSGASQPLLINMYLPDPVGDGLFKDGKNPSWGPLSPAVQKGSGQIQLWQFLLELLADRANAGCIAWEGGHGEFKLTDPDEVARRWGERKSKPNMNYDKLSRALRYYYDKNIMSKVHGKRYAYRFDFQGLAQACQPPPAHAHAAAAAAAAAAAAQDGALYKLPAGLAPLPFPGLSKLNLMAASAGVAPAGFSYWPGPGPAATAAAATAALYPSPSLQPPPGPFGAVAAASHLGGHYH
Outline: (§1)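 Pools were built from human transcription factors expressed in yeast as GST fusions, captured on glutathione beads and DNA-barcoded, along with a tag-only sample. Incubation with 200 nmole of a 16-mer random double-stranded DNA library lasted 30 min at room temperature in Tris/NaCl/DTT/glycerol buffer, and was followed by washing, 0.1% formaldehyde crosslinking, proximity ligation, PCR amplification and Illumina NextSeq500 sequencing. Binding signal is the quotient of each hexamer's read frequency for a factor and its frequency for the tag-only sample.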

ETV5 = ETV5 (Homo sapiens, UniProt P41161 1-510); details: protein: recombinant; tags: N-terminal GST; dsDNA, one strand shown
Outline: as §1

HSF1 = HSF1 (Homo sapiens, UniProt Q00613 1-529); details: protein: recombinant; tags: N-terminal GST; chain copies: 3; dsDNA, one strand shown
Outline: as §1

SPIC = target: T2, SPIC (Homo sapiens, UniProt Q8N5J4 1-248); details: protein: recombinant; tags: N-terminal GST; dsDNA, one strand shown
T2 sequence: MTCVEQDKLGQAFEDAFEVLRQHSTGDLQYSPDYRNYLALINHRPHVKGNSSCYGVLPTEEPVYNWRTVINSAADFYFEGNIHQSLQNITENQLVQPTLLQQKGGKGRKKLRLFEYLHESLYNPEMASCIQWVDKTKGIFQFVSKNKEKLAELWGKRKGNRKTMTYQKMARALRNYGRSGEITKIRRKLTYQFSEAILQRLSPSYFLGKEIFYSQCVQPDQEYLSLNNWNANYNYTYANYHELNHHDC
Outline: as §1

ELF4 = ELF4 (Homo sapiens, UniProt Q99607 1-663); details: protein: recombinant; tags: N-terminal GST; dsDNA, one strand shown
Outline: as §1

ELK4 = target: T3, ELK4 (Homo sapiens, UniProt P28324-2 1-405); details: protein: recombinant; tags: N-terminal GST; dsDNA, one strand shown
T3 sequence: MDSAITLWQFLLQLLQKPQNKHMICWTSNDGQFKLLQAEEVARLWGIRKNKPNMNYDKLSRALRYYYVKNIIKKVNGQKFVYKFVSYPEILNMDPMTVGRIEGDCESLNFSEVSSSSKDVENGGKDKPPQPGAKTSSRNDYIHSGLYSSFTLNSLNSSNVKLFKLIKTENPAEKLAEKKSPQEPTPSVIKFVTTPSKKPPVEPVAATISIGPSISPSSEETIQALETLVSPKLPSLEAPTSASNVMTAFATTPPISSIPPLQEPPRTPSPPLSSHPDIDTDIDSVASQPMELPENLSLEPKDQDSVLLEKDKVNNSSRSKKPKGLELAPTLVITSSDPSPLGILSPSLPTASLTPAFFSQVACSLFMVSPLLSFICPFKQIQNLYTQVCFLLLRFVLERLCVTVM
Outline: as §1

ETV2 = target: T4, ETV2 (Homo sapiens, UniProt O00321 1-342); details: protein: recombinant; tags: N-terminal GST; dsDNA, one strand shown
T4 sequence: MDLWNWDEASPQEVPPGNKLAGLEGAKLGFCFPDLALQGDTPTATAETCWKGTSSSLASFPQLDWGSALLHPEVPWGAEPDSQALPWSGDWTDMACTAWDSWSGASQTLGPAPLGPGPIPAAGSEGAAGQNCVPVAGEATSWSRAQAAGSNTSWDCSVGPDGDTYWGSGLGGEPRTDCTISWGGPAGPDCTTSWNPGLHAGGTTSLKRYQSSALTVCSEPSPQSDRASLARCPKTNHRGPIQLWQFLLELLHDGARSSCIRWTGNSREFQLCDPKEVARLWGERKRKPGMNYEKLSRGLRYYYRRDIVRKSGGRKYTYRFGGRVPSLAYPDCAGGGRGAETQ
Outline: as §1

ELF3 = target: T5, ELF3 (Homo sapiens, UniProt P78545 1-371); details: protein: recombinant; tags: N-terminal GST; dsDNA, one strand shown
T5 sequence: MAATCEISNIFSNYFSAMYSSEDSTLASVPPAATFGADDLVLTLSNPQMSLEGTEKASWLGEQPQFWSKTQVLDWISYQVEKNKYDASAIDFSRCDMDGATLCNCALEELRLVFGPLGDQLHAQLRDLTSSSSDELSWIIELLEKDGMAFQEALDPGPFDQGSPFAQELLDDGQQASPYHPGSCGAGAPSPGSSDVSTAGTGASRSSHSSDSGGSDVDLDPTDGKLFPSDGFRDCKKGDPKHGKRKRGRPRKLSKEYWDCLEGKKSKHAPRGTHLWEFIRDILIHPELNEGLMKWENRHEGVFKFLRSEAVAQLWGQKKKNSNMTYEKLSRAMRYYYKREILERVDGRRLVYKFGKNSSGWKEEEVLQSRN
Outline: as §1

CRX = CRX (Homo sapiens, UniProt O43186 1-299); details: protein: recombinant; tags: N-terminal GST; dsDNA, one strand shown
Outline: as §1

ETV1 = ETV1 (Homo sapiens, UniProt P50549 1-477); details: protein: recombinant; tags: N-terminal GST; dsDNA, one strand shown
Outline: as §1

ERF = target: T6, ERF (Homo sapiens, UniProt P50548 1-548); details: protein: recombinant; tags: N-terminal GST; dsDNA, one strand shown
T6 sequence: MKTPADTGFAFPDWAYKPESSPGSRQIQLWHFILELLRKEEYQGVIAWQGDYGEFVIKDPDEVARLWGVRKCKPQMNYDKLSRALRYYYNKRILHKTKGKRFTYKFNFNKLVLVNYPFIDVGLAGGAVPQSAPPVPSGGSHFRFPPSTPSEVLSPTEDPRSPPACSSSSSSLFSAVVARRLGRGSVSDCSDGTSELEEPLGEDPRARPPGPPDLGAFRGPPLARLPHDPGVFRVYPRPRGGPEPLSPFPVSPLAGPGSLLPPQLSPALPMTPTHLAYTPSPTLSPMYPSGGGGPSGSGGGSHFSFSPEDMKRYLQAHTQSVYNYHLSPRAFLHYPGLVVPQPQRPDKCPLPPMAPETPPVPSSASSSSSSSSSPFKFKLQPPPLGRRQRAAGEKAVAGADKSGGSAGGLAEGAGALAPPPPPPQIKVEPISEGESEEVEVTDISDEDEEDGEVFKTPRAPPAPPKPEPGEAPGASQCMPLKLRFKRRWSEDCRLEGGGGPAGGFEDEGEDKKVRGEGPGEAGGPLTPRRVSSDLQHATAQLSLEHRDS
Outline: as §1

ETV3L = target: T7, ETV3L (Homo sapiens, UniProt Q6ZN32 1-361); details: protein: recombinant; tags: N-terminal GST; dsDNA, one strand shown
T7 sequence: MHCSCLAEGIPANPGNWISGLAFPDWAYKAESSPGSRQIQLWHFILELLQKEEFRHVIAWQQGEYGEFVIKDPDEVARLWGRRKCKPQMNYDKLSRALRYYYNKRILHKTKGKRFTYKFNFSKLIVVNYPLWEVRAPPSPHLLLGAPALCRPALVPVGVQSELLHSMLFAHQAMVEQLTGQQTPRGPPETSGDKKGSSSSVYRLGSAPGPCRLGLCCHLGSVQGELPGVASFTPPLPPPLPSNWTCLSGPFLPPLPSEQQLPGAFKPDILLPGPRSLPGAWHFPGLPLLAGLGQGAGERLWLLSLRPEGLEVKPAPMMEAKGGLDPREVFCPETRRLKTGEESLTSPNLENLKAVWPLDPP
Outline: as §1

ETS2 = target: T8, ETS2 (Homo sapiens, UniProt P15036 1-469); details: protein: recombinant; tags: N-terminal GST; dsDNA, one strand shown
T8 sequence: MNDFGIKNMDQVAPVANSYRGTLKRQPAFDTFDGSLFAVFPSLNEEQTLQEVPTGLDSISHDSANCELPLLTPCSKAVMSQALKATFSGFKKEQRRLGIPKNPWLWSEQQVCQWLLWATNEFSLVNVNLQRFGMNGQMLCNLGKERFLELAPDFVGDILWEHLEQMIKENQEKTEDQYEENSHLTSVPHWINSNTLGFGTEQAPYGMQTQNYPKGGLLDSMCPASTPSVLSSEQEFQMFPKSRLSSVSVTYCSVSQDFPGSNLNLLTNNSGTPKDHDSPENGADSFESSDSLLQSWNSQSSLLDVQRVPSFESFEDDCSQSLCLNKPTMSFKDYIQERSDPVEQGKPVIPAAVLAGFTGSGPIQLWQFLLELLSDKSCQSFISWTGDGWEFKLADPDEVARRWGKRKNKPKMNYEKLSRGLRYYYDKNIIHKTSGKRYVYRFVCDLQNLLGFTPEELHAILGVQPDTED
Outline: as §1

SPDEF = target: T9, SPDEF (Homo sapiens, UniProt O95238 1-335); details: protein: recombinant; tags: N-terminal GST; dsDNA, one strand shown
T9 sequence: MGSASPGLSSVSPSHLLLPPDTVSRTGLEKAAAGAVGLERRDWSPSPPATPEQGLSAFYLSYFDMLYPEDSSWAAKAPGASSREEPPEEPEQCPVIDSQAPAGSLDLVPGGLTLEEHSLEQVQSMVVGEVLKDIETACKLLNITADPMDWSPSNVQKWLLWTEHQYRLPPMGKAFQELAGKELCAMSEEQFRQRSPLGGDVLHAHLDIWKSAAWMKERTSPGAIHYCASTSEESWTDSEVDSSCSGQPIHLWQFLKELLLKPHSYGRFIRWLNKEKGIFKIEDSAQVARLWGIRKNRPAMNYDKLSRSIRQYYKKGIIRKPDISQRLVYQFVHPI
Outline: as §1

ETV7 = target: T10, ETV7 (Homo sapiens, UniProt Q9Y603 1-341); details: protein: recombinant; tags: N-terminal GST; dsDNA, one strand shown
T10 sequence: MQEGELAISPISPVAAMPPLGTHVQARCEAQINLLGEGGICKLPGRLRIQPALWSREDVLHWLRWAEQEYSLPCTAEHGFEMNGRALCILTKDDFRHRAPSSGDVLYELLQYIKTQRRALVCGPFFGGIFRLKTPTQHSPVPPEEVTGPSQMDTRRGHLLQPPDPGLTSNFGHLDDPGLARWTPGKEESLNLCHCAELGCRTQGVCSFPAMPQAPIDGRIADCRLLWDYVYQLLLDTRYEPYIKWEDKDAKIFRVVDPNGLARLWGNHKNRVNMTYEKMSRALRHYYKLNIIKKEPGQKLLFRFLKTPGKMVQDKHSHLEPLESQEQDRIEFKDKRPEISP
Outline: as §1

ELF5 = target: T11, ELF5 (Homo sapiens, UniProt Q9UKW6-2 1-255); details: protein: recombinant; tags: N-terminal GST; dsDNA, one strand shown
T11 sequence: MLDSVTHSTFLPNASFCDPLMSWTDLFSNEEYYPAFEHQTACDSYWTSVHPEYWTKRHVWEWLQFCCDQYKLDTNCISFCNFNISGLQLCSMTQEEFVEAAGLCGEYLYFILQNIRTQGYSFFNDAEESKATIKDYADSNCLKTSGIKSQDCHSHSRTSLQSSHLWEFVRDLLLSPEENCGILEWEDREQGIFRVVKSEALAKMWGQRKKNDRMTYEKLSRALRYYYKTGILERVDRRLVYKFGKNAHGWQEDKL
Outline: as §1

ETV3 = target: T12, ETV3 (Homo sapiens, UniProt P41162-2 1-143); details: protein: recombinant; tags: N-terminal GST; dsDNA, one strand shown
T12 sequence: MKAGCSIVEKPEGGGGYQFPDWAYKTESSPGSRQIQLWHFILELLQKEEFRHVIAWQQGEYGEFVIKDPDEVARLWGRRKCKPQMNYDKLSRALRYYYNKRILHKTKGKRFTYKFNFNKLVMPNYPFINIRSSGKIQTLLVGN
Outline: as §1

ETV6 = ETV6 (Homo sapiens, UniProt P41212 1-452); details: protein: recombinant; tags: N-terminal GST; dsDNA, one strand shown
Outline: as §1

Chain of CRX (O43186 whole entry): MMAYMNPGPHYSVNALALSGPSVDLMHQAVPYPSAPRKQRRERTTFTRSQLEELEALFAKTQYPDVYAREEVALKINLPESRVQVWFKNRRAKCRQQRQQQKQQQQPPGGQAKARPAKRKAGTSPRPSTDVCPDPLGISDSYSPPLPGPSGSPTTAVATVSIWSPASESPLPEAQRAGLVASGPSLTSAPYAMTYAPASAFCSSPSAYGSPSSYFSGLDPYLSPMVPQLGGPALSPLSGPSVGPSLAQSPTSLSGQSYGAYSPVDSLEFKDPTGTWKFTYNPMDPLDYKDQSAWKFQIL
Chain of ETV5 (P41161 whole entry): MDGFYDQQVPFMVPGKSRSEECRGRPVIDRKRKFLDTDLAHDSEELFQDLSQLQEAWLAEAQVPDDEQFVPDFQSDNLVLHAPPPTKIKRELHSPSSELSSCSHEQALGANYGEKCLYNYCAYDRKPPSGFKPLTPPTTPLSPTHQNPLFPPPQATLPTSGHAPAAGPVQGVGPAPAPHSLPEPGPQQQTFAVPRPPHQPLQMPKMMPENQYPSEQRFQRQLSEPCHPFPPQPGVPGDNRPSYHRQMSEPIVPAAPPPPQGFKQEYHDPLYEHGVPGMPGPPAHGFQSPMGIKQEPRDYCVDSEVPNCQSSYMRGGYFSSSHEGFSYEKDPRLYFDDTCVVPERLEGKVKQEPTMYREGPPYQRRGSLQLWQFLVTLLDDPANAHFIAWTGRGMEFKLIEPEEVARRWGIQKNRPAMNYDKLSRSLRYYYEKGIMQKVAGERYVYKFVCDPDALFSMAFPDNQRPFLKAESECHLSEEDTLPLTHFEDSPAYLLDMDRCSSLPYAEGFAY
Chain of ELF4 (Q99607 whole entry): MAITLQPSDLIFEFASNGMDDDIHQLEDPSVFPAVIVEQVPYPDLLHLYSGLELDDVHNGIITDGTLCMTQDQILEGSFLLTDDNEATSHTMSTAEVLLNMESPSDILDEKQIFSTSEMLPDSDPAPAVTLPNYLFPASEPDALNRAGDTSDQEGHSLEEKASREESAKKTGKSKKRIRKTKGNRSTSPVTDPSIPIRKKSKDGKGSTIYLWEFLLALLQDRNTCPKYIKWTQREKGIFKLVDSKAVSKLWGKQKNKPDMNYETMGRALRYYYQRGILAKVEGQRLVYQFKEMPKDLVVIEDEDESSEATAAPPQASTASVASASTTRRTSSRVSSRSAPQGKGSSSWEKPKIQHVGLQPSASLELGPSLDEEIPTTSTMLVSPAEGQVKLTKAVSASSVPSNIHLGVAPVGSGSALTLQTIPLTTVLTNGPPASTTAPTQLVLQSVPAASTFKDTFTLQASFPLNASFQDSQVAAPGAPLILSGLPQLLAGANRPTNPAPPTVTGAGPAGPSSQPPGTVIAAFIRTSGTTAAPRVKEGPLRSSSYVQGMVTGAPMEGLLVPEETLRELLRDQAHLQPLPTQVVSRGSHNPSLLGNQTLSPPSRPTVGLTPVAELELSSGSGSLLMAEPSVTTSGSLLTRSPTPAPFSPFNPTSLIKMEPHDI
Chain of ETV6 (P41212 whole entry): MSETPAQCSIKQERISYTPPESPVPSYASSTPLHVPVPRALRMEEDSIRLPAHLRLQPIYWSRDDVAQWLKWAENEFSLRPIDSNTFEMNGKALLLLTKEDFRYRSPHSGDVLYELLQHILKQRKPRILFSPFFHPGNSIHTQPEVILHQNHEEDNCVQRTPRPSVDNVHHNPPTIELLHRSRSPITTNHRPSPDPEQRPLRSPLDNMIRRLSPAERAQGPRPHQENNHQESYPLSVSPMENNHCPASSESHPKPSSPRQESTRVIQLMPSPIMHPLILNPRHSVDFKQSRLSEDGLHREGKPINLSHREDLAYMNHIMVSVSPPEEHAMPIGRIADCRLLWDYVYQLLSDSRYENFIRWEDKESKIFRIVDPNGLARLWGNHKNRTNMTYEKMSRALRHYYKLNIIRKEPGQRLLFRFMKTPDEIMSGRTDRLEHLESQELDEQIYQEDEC
Chain of ETV1 (P50549 whole entry): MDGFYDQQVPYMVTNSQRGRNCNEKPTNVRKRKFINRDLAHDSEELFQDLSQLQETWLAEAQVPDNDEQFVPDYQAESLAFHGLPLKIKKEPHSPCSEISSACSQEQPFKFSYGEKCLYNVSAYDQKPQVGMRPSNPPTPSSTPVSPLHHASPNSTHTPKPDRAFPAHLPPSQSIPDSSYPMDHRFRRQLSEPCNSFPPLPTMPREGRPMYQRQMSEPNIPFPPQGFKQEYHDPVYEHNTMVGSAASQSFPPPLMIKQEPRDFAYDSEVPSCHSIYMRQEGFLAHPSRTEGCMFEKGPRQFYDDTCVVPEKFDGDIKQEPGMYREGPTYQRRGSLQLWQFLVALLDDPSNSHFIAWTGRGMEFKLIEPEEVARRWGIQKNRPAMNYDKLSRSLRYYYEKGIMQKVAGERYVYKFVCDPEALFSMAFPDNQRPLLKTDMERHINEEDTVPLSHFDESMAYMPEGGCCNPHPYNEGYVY
Chain of HSF1 (Q00613 whole entry): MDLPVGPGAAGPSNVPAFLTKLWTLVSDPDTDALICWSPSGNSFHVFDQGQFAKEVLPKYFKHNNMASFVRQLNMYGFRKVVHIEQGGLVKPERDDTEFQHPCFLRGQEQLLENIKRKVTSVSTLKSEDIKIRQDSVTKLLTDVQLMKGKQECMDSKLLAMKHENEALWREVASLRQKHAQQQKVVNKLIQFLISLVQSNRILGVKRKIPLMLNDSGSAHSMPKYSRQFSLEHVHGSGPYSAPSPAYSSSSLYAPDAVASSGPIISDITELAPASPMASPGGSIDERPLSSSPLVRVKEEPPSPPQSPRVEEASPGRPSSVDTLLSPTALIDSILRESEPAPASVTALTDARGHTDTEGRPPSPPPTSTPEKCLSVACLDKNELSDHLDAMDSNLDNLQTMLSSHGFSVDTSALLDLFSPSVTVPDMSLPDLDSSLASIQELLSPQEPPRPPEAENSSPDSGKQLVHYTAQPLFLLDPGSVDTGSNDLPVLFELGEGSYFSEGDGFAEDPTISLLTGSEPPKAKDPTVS

With CTACGA the binding signal (FEV) was 1.34 fold enrichment (6-mer frequency, TF over GST control), the binding signal (ETV5) was 1.2 fold enrichment (6-mer frequency, TF over GST control) and the binding signal (HSF1) was 1.25 fold enrichment (6-mer frequency, TF over GST control). The binding signal (SPIC) was 1.17 fold enrichment (6-mer frequency, TF over GST control), the binding signal (ELF4) was 1.24 fold enrichment (6-mer frequency, TF over GST control) and the binding signal (ELK4) was 1.22 fold enrichment (6-mer frequency, TF over GST control). For the same sequence, the binding signal (ETV2) was 1.47 fold enrichment (6-mer frequency, TF over GST control), the binding signal (ELF3) was 1.5 fold enrichment (6-mer frequency, TF over GST control) and the binding signal (CRX) was 1.21 fold enrichment (6-mer frequency, TF over GST control). The binding signal (ETV1) was 1.19 fold enrichment (6-mer frequency, TF over GST control), the binding signal (ERF) was 1.23 fold enrichment (6-mer frequency, TF over GST control) and the binding signal (ETV3L) was 1.24 fold enrichment (6-mer frequency, TF over GST control). The binding signal (ETS2) was 1.25 fold enrichment (6-mer frequency, TF over GST control), the binding signal (SPDEF) was 1.17 fold enrichment (6-mer frequency, TF over GST control) and the binding signal (ETV7) was 1.26 fold enrichment (6-mer frequency, TF over GST control). For the same sequence, the binding signal (ELF5) was 1.19 fold enrichment (6-mer frequency, TF over GST control), the binding signal (ETV3) was 1.15 fold enrichment (6-mer frequency, TF over GST control) and the binding signal (ETV6) was 1.16 fold enrichment (6-mer frequency, TF over GST control).
